In PubChem BioAssay (EPA / NIEHS):
Results filed as inconclusive are left out. Calls of active or inactive are those of the source. The calls were made as follows, unless noted: active = hit-call score of the fitted dose curve at least 0.9, where 1 is the maximum; inactive = score below 0.9.

Key:
[1] = read-out: solute carrier (SLC22A1), SLC22A1 (gene 6580); experiment: LTEA_HepaRG_SLC22A1: Life Technologies and Expression Analysis (LTEA) Assay for solute carrier (SLC22A1) using HepaRG (AID 2283524); settings: mRNA level, 48 h; actives raise or lower the signal
Summary of the method: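 Differentiated human HepaRG cells in serum-free induction medium, exposed 48 h in duplicate to 8-point half-log series from 100 µM top in 0.5% DMSO. SLC22A1 mRNA by TaqMan qRT-PCR normalized to ACTB, GAPDH, POLR2A; bidirectional fit versus DMSO.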

[2] = read-out: Pyruvate Dehydrogenase Kinase 4 (PDK4), PDK4 (gene 5166); experiment: LTEA_HepaRG_PDK4: Life Technologies and Expression Analysis (LTEA) Assay for Pyruvate Dehydrogenase Kinase 4 (PDK4) using HepaRG (AID 2283525); settings: mRNA level, 48 h; actives raise or lower the signal
Summary of the method: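 HepaRG cells plated 48 h, then switched to serum-free induction medium and exposed in duplicate for 48 h to 8 half-log concentrations from 100 uM in 0.5% DMSO. PDK4 mRNA measured by qRT-PCR, normalized to ACTB, GAPDH and POLR2A; bidirectional fit versus DMSO.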

[3] = read-out: NAD(P)H dehydrogenase [quinone] 1 (NQO1), NQO1 (gene 1728); experiment: LTEA_HepaRG_NQO1: Life Technologies and Expression Analysis (LTEA) Assay for NAD(P)H dehydrogenase [quinone] 1 (NQO1) using HepaRG (AID 2283526); settings: mRNA level, 48 h; actives raise or lower the signal
Summary of the method: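 Human HepaRG hepatic cells received chemicals for 48 h in serum-free induction medium with 0.5% DMSO, up to 100 uM. Expression was assessed by TaqMan qRT-PCR against housekeeping controls and fitted bidirectionally against DMSO.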

[4] = read-out: Nuclear factor erythroid 2-related factor 2 (Homo sapiens) (UniProt Q16236); experiment: LTEA_HepaRG_NFE2L2: Life Technologies and Expression Analysis (LTEA) Assay for Nuclear factor erythroid 2-related factor 2 (NFE2L2) Transcription Factor using HepaRG (AID 2283527); settings: mRNA level, 48 h; actives raise or lower the signal;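 also: TaqMan qRT-PCR transcript level normalised to ACTB GAPDH and POLR2A housekeeping genes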
Summary of the method: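 Differentiated human HepaRG cells, serum-free induction medium, exposed 48 h in duplicate to eight half-log concentrations up to 100 uM in 0.5% DMSO. NFE2L2 mRNA by Fluidigm TaqMan qRT-PCR, normalised to ACTB, GAPDH, POLR2A; bidirectional change versus DMSO.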

[5] = read-out: Signal transducer and activator of transcription 3 (Homo sapiens) (UniProt P40763); experiment: LTEA_HepaRG_STAT3: Life Technologies and Expression Analysis (LTEA) Assay for Signal transducer and activator of transcription (STAT3) using HepaRG (AID 2283529); settings: mRNA level, 48 h; actives raise or lower the signal
Summary of the method: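 Differentiated HepaRG cells, serum-free induction medium, dosed 48 h in duplicate, 8 half-log concentrations from 100 uM in 0.5% DMSO. STAT3 mRNA by qRT-PCR, normalised to ACTB, GAPDH, POLR2A; bidirectional fit versus DMSO.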

[6] = read-out: solute carrier (SLCO1B1), SLCO1B1 (gene 10599); experiment: LTEA_HepaRG_SLCO1B1: Life Technologies and Expression Analysis (LTEA) Assay for solute carrier (SLCO1B1) using HepaRG (AID 2283530); settings: mRNA level, 48 h; actives raise or lower the signal
Summary of the method: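 HepaRG, serum-free induction medium, 48 h dosing, 8-pt half-log from 100 uM, 0.5% DMSO vehicle, duplicates. Readout: SLCO1B1 mRNA, qRT-PCR, ACTB/GAPDH/POLR2A normalization; up or down fit vs DMSO.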

[7] = read-out: sulfotransferase 2A1 (SULT2A1), SULT2A1 (gene 6822); experiment: LTEA_HepaRG_SULT2A1: Life Technologies and Expression Analysis (LTEA) Assay for sulfotransferase 2A1 (SULT2A1) using HepaRG (AID 2283531); settings: mRNA level, 48 h; actives raise or lower the signal
Summary of the method: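 Transcript levels of SULT2A1, quantified by qRT-PCR and normalized to three housekeeping genes, serve as the readout. Human HepaRG cultures receive test chemicals for 48 h at up to 100 uM in half-log steps, with 0.5% DMSO vehicle.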

[8] = read-out: Transforming Growth Factor (TGFA), TGFA (gene 7039); experiment: LTEA_HepaRG_TGFA: Life Technologies and Expression Analysis (LTEA) Assay for Transforming Growth Factor (TGFA) using HepaRG (AID 2283532); settings: mRNA level, 48 h; actives raise or lower the signal
Summary of the method: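 Differentiated HepaRG cells exposed 48 hours in serum-free induction medium, 0.5% DMSO vehicle, 8-point half-log series from 100 uM, in duplicate. TGFA mRNA by TaqMan qRT-PCR, normalised to ACTB, GAPDH, POLR2A; bidirectional fit versus DMSO.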

[9] = read-out: Transforming Growth Factor (TGFB1), TGFB1 (gene 7040); experiment: LTEA_HepaRG_TGFB1: Life Technologies and Expression Analysis (LTEA) Assay for Transforming Growth Factor (TGFB1) Transporter using HepaRG (AID 2283533); settings: mRNA level, 48 h; actives raise or lower the signal
Summary of the method: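 HepaRG, 48 h post-plating, switched to serum-free induction medium; chemicals 100 uM top, half-log, 8 pts, 0.5% DMSO, dup; 48 h exposure; RNA → Fluidigm TaqMan qRT-PCR; norm ACTB/GAPDH/POLR2A; bidirectional fit vs DMSO.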

TIMP1, TIMP1 (gene 7076) = experiment: LTEA_HepaRG_TIMP1: Life Technologies and Expression Analysis (LTEA) Assay for TIMP1 using HepaRG (AID 2283534); settings: mRNA level, 48 h; actives raise or lower the signal;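 also: TaqMan qRT-PCR signal normalized to ACTB GAPDH and POLR2A housekeeping genes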
Summary of the method: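 Readout is TIMP1 mRNA level measured by qRT-PCR and normalized to three housekeeping genes. Human HepaRG cells were treated for 48 h in duplicate at eight concentrations up to 100 uM (0.5% DMSO); gain or loss fitted against DMSO.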

[10] = read-out: Tumor necrosis factor receptor 1 (TNFRSF1A), TNFRSF1A (gene 7132); experiment: LTEA_HepaRG_TNFRSF1A: Life Technologies and Expression Analysis (LTEA) Assay for Tumor necrosis factor receptor 1 (TNFRSF1A) using HepaRG (AID 2283535); settings: mRNA level, 48 h; actives raise or lower the signal
Summary of the method: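 Read-out is TNFRSF1A transcript level by TaqMan qRT-PCR, normalized to three housekeeping genes, scored as gain or loss of signal versus 0.5% DMSO. Human HepaRG cells received test chemicals for 48 h at up to 100 uM (half-log series).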

[11] = read-out: Cellular tumor antigen p53 (Homo sapiens) (UniProt P04637); experiment: LTEA_HepaRG_TP53: Life Technologies and Expression Analysis (LTEA) Assay for Tumor Protein P53 (TP53) using HepaRG (AID 2283537); settings: mRNA level, 48 h; actives raise or lower the signal
Summary of the method: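 HepaRG, 48 h exposure, top 100 uM, half-log 8-point, 0.5% DMSO vehicle, duplicates. Read: TP53 mRNA by TaqMan qRT-PCR, normalised to ACTB/GAPDH/POLR2A; bidirectional fit vs DMSO.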

[12] = read-out: UDP glucuronosyltransferase (UGT1A1), UGT1A1 (gene 54658); experiment: LTEA_HepaRG_UGT1A1: Life Technologies and Expression Analysis (LTEA) Assay for UDP glucuronosyltransferase (UGT1A1) using HepaRG (AID 2283538); settings: mRNA level, 48 h; actives raise or lower the signal
Summary of the method: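 Human liver HepaRG cultures receive test chemical for 48 h, up to 100 uM in 0.5% DMSO, with phenobarbital induction controls. UGT1A1 mRNA is measured by qRT-PCR and normalized to ACTB, GAPDH and POLR2A.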

[13] = read-out: UDP glucuronosyltransferase (UGT1A6), UGT1A6 (gene 54578); experiment: LTEA_HepaRG_UGT1A6: Life Technologies and Expression Analysis (LTEA) Assay for UDP glucuronosyltransferase (UGT1A6) using HepaRG (AID 2283539); settings: mRNA level, 48 h; actives raise or lower the signal
Summary of the method: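 HepaRG, 48 h post-plating switch to serum-free induction medium; chemical 48 h, 100 uM top, half-log x8, duplicate, 0.5% DMSO. Phenobarbital 1mM induction control. UGT1A6 mRNA by TaqMan qRT-PCR; gain/loss fit vs DMSO.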

[14] = read-out: X-box binding protein 1 (XBP1), XBP1 (gene 7494); experiment: LTEA_HepaRG_XBP1: Life Technologies and Expression Analysis (LTEA) Assay for X-box binding protein 1 (XBP1) using HepaRG (AID 2283540); settings: mRNA level, 48 h; actives raise or lower the signal
Summary of the method: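 Transcript levels of XBP1, measured by qRT-PCR and normalised to three housekeeping genes, were fitted bidirectionally relative to 0.5% DMSO controls. Human HepaRG cells received eight-point half-log dilutions from 100 uM for 48 h.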

[15] = LTEA_HepaRG_LDH_cytotoxicity: Cytotoxicity Assessment in the Life Technologies and Expression Analysis (LTEA) Assay (AID 2283563; active = hit-call score of the fitted dose curve at least 0.9, where 1 is the maximum;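 as to AC50: LDH activity released into spent culture medium as a marker of cell death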)
Summary of the method: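 Cells were thawed and plated for 48 h. Medium was then replaced with serum-free induction medium. Chemicals (8 half-log points, maximum 100 uM, 0.5% DMSO) were added in duplicate for 48 h, after which spent medium was assayed for LDH.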

[16] = ATG_XTT_Cytotoxicity: Cytotoxicity Assessment in the Attagene TRANS-FACTORIAL HepG2 Assay (AID 2283584; active = hit-call score of the fitted dose curve at least 0.9, where 1 is the maximum)
Summary of the method: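 Cells: human HepG2, transiently transfected with MRTU reporter constructs. Exposure 24 h. Readout: XTT, cell number. Baseline/neg ctrl DMSO; loss-of-signal scored.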

[17] = read-out: succinate dehydrogenase complex iron sulfur subunit B (SDHB), SDHB (gene 6390); experiment: LTEA_HepaRG_SDHB: Life Technologies and Expression Analysis (LTEA) Assay for succinate dehydrogenase complex iron sulfur subunit B (SDHB) using HepaRG (AID 2283528); settings: mRNA level, 48 h; actives raise or lower the signal
Summary of the method: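 HepaRG, 48 h exposure, 8-pt half-log series from 100 uM in 0.5% DMSO, duplicates. Readout: SDHB mRNA by Fluidigm qRT-PCR vs housekeeping genes; bidirectional fit relative to DMSO.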

[18] = read-out: Thyroid Hormone Responsive (THRSP), THRSP (gene 7069); experiment: LTEA_HepaRG_THRSP: Life Technologies and Expression Analysis (LTEA) Assay for Thyroid Hormone Responsive (THRSP) using HepaRG (AID 2283536); settings: mRNA level, 48 h; actives raise or lower the signal
Summary of the method: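 Differentiated HepaRG cells treated 48 h in serum-free induction medium with 8 half-log concentrations up to 100 uM (0.5% DMSO), duplicates. THRSP mRNA by TaqMan qRT-PCR normalised to ACTB, GAPDH, POLR2A; bidirectional fit versus DMSO.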

[19] = TOX21_p53_BLA_p2_viability: Viability Assessment in the Tox21 HCT-116 p53 Agonism Beta-lactamase Assay, Phase 2 (AID 2283591; active = hit-call score of the fitted dose curve at least 0.9, where 1 is the maximum;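 also: compound exposure lasted 16 h at 37 °C; actives lower the ATP signal meaning cytotoxicity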)
Summary of the method: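 HCT116 p53-bla cells, 4000/well, dosed after 5 h plating (217-fold dilution of DMSO stocks) and incubated 16 h at 37C. Viability taken as cellular ATP by CellTiter-Glo luminescence after 30 min RT; signal loss marks cytotoxicity.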

Measured: AC50

Chain of Nuclear factor erythroid 2-related factor 2 (Homo sapiens) (Q16236 whole entry, looked up): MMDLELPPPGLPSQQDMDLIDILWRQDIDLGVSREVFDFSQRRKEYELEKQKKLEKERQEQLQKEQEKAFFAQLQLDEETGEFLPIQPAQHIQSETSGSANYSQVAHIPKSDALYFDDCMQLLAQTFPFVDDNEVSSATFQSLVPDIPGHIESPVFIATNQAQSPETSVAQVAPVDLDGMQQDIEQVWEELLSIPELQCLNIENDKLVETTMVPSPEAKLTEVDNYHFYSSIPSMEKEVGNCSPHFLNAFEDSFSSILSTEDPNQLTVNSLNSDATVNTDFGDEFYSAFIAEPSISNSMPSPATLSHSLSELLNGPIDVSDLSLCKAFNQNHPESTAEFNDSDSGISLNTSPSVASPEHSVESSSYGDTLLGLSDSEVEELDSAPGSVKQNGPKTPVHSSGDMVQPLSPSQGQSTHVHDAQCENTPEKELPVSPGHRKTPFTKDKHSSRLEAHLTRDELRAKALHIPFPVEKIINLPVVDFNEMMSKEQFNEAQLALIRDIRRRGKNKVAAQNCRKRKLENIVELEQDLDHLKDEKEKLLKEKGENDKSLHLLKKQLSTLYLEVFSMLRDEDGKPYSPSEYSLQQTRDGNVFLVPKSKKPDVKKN
Chain of Cellular tumor antigen p53 (Homo sapiens) (P04637 whole entry, looked up): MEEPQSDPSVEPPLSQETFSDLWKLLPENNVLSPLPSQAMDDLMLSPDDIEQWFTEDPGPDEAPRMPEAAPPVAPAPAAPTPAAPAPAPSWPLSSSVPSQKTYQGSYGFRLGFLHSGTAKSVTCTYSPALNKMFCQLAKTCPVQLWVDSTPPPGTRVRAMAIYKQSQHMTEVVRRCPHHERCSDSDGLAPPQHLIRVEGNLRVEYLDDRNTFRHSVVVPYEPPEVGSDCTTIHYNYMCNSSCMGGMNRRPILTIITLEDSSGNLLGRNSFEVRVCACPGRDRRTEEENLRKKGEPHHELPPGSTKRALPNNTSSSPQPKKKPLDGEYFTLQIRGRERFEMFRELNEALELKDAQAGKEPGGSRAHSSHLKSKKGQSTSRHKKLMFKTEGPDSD
Chain of Signal transducer and activator of transcription 3 (Homo sapiens) (P40763 whole entry, looked up): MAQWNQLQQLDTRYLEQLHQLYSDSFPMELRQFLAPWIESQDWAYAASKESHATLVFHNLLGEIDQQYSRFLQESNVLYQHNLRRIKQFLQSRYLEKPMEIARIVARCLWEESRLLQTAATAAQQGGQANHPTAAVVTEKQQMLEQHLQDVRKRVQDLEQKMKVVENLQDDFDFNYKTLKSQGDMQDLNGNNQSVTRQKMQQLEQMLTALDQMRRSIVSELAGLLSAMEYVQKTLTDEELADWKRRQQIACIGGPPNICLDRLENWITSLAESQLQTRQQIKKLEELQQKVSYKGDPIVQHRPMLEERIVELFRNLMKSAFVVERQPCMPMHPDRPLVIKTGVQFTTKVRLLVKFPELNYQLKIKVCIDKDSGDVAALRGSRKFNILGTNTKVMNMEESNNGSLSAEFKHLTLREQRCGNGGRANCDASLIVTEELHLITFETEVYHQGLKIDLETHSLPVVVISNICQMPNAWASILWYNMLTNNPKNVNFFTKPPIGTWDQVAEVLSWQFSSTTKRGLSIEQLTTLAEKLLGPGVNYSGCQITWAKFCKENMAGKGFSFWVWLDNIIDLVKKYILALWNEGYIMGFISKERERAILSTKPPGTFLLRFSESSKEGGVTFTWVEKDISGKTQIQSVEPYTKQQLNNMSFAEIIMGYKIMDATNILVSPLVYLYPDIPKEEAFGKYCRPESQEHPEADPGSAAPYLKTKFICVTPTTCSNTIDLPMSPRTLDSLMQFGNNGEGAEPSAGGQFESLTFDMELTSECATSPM

CN(C)CCCN(C)CCCN(C)C
inactive: [1] | [2] | [3] | [4] | [5] | [6] | [7] | [8] | [9] | TIMP1, TIMP1 (gene 7076) | [10] | [11] | [12] | [13] | [14] | [15] | [16]

CCCC[C@H]1CN(CC2CCOCC2)C(=O)OC12CCN(C1(C)CCN(C(=O)c3c(C)ncnc3C)CC1)CC2
inactive: [1] | [2] | [3] | [4] | [5] | [6] | [7] | [8] | [9] | TIMP1, TIMP1 (gene 7076) | [10] | [11] | [12] | [13] | [14] | [16]

CSc1ccc(Oc2ccc(S(N)(=O)=O)cc2CN(C)C)cc1C
active: [15] 81.4 µM
inactive: [1] | [2] | [3] | [4] | [17] | [5] | [7] | [8] | [9] | TIMP1, TIMP1 (gene 7076) | [10] | [12] | [13] | [14]

CCOCCOCCO
inactive: [1] | [2] | [3] | [4] | [5] | [6] | [7] | [8] | [9] | TIMP1, TIMP1 (gene 7076) | [10] | [18] | [11] | [12] | [13] | [14] | [15] | [16] | [19]
